Source: PubChem
An excerpt weighted towards active compounds, which were near 0.78% of everything screened.
APE1 inh: qHTS Assay for Inhibitors of the Human Apurinic/apyrimidinic Endonuclease 1 (APE1); DNA repair nuclease/redox regulator APEX1 (Homo sapiens), P27695; recombinant APE1, TAMRA/BHQ-2 abasic DNA cleavage fluorescence; Potency, µM (top dose mostly 65.8 µM), without a hit: at the highest dose activity change, negative = inhibition, usual class: inhibitors; 350,000 tested, 0.35% active; AID 2517, 2012;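 further: plate controls were vehicle for no effect and reference inhibitor for full effect; nearly all actives have a fitted effect of over 55% in size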
Target sequence (P27695 whole entry, looked up): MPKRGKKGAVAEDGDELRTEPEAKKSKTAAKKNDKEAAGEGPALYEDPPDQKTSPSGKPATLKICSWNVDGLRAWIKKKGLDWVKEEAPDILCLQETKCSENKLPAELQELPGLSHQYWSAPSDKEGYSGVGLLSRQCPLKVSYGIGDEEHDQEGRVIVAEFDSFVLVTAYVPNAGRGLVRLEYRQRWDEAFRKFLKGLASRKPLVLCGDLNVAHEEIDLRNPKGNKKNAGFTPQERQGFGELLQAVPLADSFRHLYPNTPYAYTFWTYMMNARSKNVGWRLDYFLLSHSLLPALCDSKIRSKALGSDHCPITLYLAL
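0.75 nM APE1 + cpd, 15 min RT; start w/ 50 nM TAMRA/BHQ-2 THF-abasic dsDNA; kinetic fluor 525/598 nm ×3 reads @60 s; Δ(read3−read1); normalized to DMSO and NSC13755 control wells.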
BLM inh: qHTS Assay for Inhibitors of Bloom's syndrome helicase (BLM); recombinant BLM DNA unwinding, fluorescence dequenching; RecQ-like DNA helicase BLM (Homo sapiens), P54132; 350,000 tested, 0.2% active; Potency, µM (top dose mostly 56.1 µM), for inactives: top-dose activity change, negative = inhibition, actives largely listed as inhibitors;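 further: plate controls were vehicle for no effect and no enzyme for full effect; nearly all actives have a fitted effect of over 35% in size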
L3MBTL1 block: qHTS Assay for the Inhibitors of L3MBTL1. Potency, µM (titrated, usually from 57.1 µM), for the others: top-dose activity, negative = inhibition, usual class: inhibitors. AID 485360, 2010. AlphaScreen L3MBTL1–H3K9me1 peptide binding. 230,000 tested, 0.66% active. Lethal(3)malignant brain tumor-like protein 1 (Homo sapiens), Q9Y468; further: nearly all actives have a fitted effect of over 60% in size
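Displacement of a biotinylated histone H3(1-15) peptide monomethylated at Lys9 (75 nM) from L3MBTL1 (50 nM) was measured by AlphaScreen after a 30 min room-temperature compound incubation; cefsulodin titration served as intraplate control.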
RECQ1 inh-1: qHTS Assay for Inhibitors of RecQ-Like Dna Helicase 1 (RECQ1); ATP-dependent DNA helicase Q1 (Homo sapiens), P46063; RECQ1 DNA unwinding, red fluorescence kinetic read; Potency, µM (top dose mostly 57.3 µM), for inactives: at the highest dose activity, negative = inhibition, usual class: inhibitors; 240,000 tested, 0.54% active;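 further: plate controls were vehicle for no effect and no enzyme for full effect; nearly all actives have a fitted effect of over 30% in size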
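50 nM RECQ1T1 preincubated 15 min with compound in Tris pH 8.0 buffer with MgCl2, DTT, Tween-20 and 2.5 ug/ml poly(dI-dC); started with 200 nM TAMRA/BHQ-2 forked duplex and 2 mM ATP. Unwinding read as fluorescence (525/598 nm), two reads 2 h apart.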
RECQ1 inh conf: Confirmation qHTS Assay for Inhibitors of RecQ-Like Dna Helicase 1 (RECQ1); shares compounds with RECQ1 inh-1; RECQ1 helicase DNA unwinding, fluorescence; Potency, µM (titrated, usually from 229 µM), for inactives: at the top dose activity change, negative = inhibition, most hits filed as inhibitors; 610 tested, 28% active; AID 2708, 2010; further: nearly all actives have a fitted effect of over 45% in size
RECQ1 ADP FP: Counterscreen for RECQ1 Inhibitors: ADP Fluorescence Polarization Displacement Assay | AID 2711, 2010 | ADP fluorescence polarization displacement counterscreen | Potency, µM (highest dose often 228 µM), for the others: top-dose activity change, negative = inhibition, actives largely listed as inhibitors | 530 tested, 27% active | shares compounds with RECQ1 inh-1; further: nearly all actives have a fitted effect of over 45% in size
RECQ1 inh-2: Confirmation qHTS Assay for Inhibitors of RecQ-Like Dna Helicase 1 (RECQ1) - Round 2 Cherry Picks. recombinant RECQ1 DNA unwinding, red fluorescence. Potency, µM (highest dose often 119 µM), for inactives: top-dose activity, negative = inhibition, usual class: inhibitors. shares compounds with RECQ1 inh-1. 1,100 tested, 15% active; further: nearly all actives have a fitted effect of over 50% in size
Starred values were filed as active, the others as inactive; i = inactive; ? = inconclusive; · = no result given; [ ] = dose if it differs, or a comment. The call rests on the fitted dose curve; in most records, active means well fitted curve in the direction sought with a large enough effect; inconclusive means small, poorly fitted or top-dose-only effect, or another doubt; inactive means no such curve, though single readings can be large; an effect the other way counts as inactive or inconclusive. Unless noted, on the % scale 0 is the no-effect control and ±100 the full control effect; potency means the concentration at half of the fitted maximal effect.

SMILES	APE1 inh	BLM inh	L3MBTL1 block	RECQ1 inh-1	RECQ1 inh-2	others
Cc1ccc(/C=c2/sc3n(c2=O)CCCN=3)o1	-4%	2%	-6%	-23%	·
O=C(c1cc(-c2ccco2)on1)N1CCCc2ccccc21	12%	-22%	0%	40µM*	?
CCc1nnc(NC(=O)c2cc(-c3ccco3)nc3ccccc23)s1	?	-20%	?	?	?
Cc1oc(C)c2c(=O)ccc3c(c12)OC(N)=C(C#N)C3c1ccccc1 (configuration not stated)	11%	-2%	-19%	?	-12%
CC(=O)c1cccc(S(=O)(=O)N2CCCC(c3nc(-c4ccc(C)o4)no3)C2)c1 (configuration not stated)	0%	-4%	-5%	?	-28%
Oc1c(Cl)cc(CN2CCOCC2)c2cccnc12	24%	·	?	·	·
COc1ccc(CC(=O)Nc2ccc(C(=O)Nc3ccccc3C(=O)O)cc2)cc1OC	1%	-9%	11%	-1%	·	RECQ1 inh conf=15%;RECQ1 ADP FP=-12%
O=C(O)c1ccccc1-c1ccc(/C=C/c2cc(C(F)(F)F)[nH]c(=O)n2)o1	0%	-3%	-17%	?	79µM*
Cc1ccc(S(=O)(=O)Nc2ccc(N3CCCCC3)cc2)cc1	5%	-7%	-21%	?	-8%
Cc1ccc(NC(=O)c2ccc(OCc3c(C)noc3C)cc2)cc1	-9%	-1%	14%	10%	·	RECQ1 inh conf=4%;RECQ1 ADP FP=50µM*
COC(=O)CCC(=O)OC1(C)C(=O)C2=COC(c3ccc(OC)cc3)=CC2=C(Br)C1=O (configuration not stated)	?	0%	·	?	56µM*
Cc1ccc(Cn2c(=S)[nH]c3ccc(N4CCOCC4)cc3c2=O)o1	?	-29%	-9%[11.4 µM]	18µM*	·	RECQ1 inh conf=?;RECQ1 ADP FP=50µM*
Cc1nn(-c2ccccc2)c2c1N(CC(=O)N1CCN(c3ccccc3F)CC1)C(=O)CS2	·	-4%	·	·	·
Cc1nc2sc3c(c2c(=O)[nH]1)CCC3	-1%	3%	·	i	·
CCc1ccc(NC(=O)COC(=O)c2ccc(Cl)c(S(=O)(=O)N3CCCCCC3)c2)cc1	8%	-6%	6%	?	?
CCOC(=O)/C(=C\C=C1/Sc2cc(OCC)c(OCC)cc2N1CC)C(C)=O	15%	-8%	-13%	-15%	·
Cc1cn(C)c(CC(=O)N2CCN(c3cccc(C(F)(F)F)c3)CC2)c1C(=O)O	·	0%	·	·	·
O=C(O)CC(NCc1ccco1)C(=O)OCCc1ccccc1 (configuration not stated)	2%	-1%	2%	-5%	·
CCC(=O)Nc1ccc(CC)cc1-c1nc2ccccc2n(CC(=O)Nc2cccc(OC)c2)c1=O	·	-3%	·	·	·
Nc1ccc(-c2nc3ccc(C(=O)O)cc3s2)cc1	?	-5%	6%	?	-28%
N#C/C(=C/c1ccc(OCc2ccc(C(=O)O)cc2)c(Br)c1)c1cccc(F)c1	?	-25%	·	5%	·
O=c1cc(-c2ccccc2O)oc2cc(O)ccc12	14%	-12%	·	-12%	·
COc1cc2c(cc1OC)C(COc1cc(C)cc(C)c1)N(C(=O)COc1ccccc1)CC2 (configuration not stated)	·	-7%	·	·	·
Cc1cc(C)c(S(=O)(=O)NCC23C=CC(O2)C2C(=O)N(c4ccccc4)C(=O)C23)c(C)c1 (configuration not stated)	21%	-17%	1%	11µM*	-4%
CC(C)(C)C(=O)OCCNc1nc(-c2ccccc2)nc2ccccc12	11%	-7%	10%	7.9µM*	-17%	RECQ1 inh conf=2%[114 µM]
SMILES	APE1 inh	BLM inh	L3MBTL1 block	RECQ1 inh-1	RECQ1 inh-2	others
CC(C)(C)n1ncc2c(=O)n(Cc3ccc(Cl)c(SC(F)(F)F)c3)cnc21	15%	·	·	·	·
CCn1c(CSc2nnc3ccccn23)nc2cc(C(=O)O)ccc21	-7%	-7%	5%	10µM*	56µM*	RECQ1 inh conf=45µM*;RECQ1 ADP FP=2µM*
COc1cc2[nH]c3c(N4CCN(c5ccccn5)CC4)ncnc3c2cc1OC	?	-21%	-1%	?	?
COc1ccc(C)cc1N(CC(=O)N/N=C/c1ccccc1C(=O)O)S(=O)(=O)c1ccccc1	1%	-3%	·	0%	·	RECQ1 inh conf=0%;RECQ1 ADP FP=9%
CC(C)C[C@@H](NC(=O)[C@H](Cc1ccccc1)NC(=O)c1cnccn1)B(O)O	·	-2%	·	·	·
CCN(CC)c1cccc(OC2=NS(=O)(=O)c3ccccc32)c1	15%	-4%	-3%	?	-22%
CC(C)(C)n1ncc2c(=O)n(Cc3ccc(Cl)cc3F)cnc21	-3%	·	·	·	·
CC(C)C[C@H](NC(=O)CN(C)C(=O)[C@H](Cc1ccccc1)NC(=O)[C@H](Cc1ccccc1)NC(=O)[C@H](CCC(N)=O)NC(=O)[C@H](CCC(N)=O)NC(=O)[C@@H]1CCCN1C(=O)[C@H](CCCCN)NC(=O)[C@@H]1CCCN1C(=O)[C@@H](N)CCCN=C(N)N)C(=O)N[C@@H](CCS(C)(=O)=O)C(N)=O	15%	6%	·	-13%	·
COc1cc(-c2nc3n(n2)C(c2ccncc2)C2=C(CCCC2=O)N3)cc(OC)c1OC (configuration not stated)	22%	-4%	·	28µM*	1%
COc1ccc(OC)c(NC(=O)CN(c2ccccc2OC)S(=O)(=O)c2ccc(C)cc2)c1	·	-8%	·	·	·
Nc1ccc(N2CCCCCC2)cc1	?	-12%	18µM*	14µM*	·	RECQ1 inh conf=-3%[114 µM]
Cc1ccc(CSc2nnc(SCC(=O)N/N=C/C=C/c3ccccc3[N+](=O)[O-])s2)cc1	0%	-3%	-13%	i	·
